Our source for the inhibition values is PubChem BioAssay AID602252 (Broad Institute, 2012).

Out of some 300,000 compounds screened, about 2,700 (0.9%) were called active. This is one part of a sample in which actives are shown more often than they occur.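 The calls were made as follows: active = mean inhibition of at least 30% with at least half of replicates also reaching 30%; inconclusive = no clear call, values can overlap the other calls; inactive = the rest.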

In this test the target is Golgi-associated PDZ and coiled-coil motif-containing protein (Homo sapiens) (UniProt Q9HD26). Nature of the test: blockade of CAL PDZ-reporter peptide interaction – biochemical, fluorescence polarization, untagged CAL PDZ, HTS, primary screen (AID 602252).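 Also: 0% = DMSO neutral control and 100% = excess unlabeled competitor peptide PRC23.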 The conditions noted are these: purified CAL PDZ, TMR-peptide fluorescence polarization, 1 h; at 24.9 µM; active compounds read high. Background: Fluorescence polarisation rises when a labelled molecule tumbles more slowly, as on binding a larger partner.
Regarding `Cc1cccc(NC(=S)N2CCC(C(=O)c3ccc(F)cc3)CC2)c1`, the inhibition (in general, the relative decrease from the control value, in per cent) was -2.74% (inactive).
For `CN(O)C(=S)c1ccccc1`, the inhibition is -3.98% (inactive).
On to `O=[N+]([O-])c1ccc(N/N=C/c2ccccc2)cc1`, for which the inhibition was 4.6% (inactive).
Regarding `COc1cc(NC(=O)c2[nH]cnc2C(N)=O)cc(C(=O)Nc2cccc(C(F)(F)F)c2)c1`, the inhibition was -1.42% (inactive).
The result for `O=C(O)c1ccc([N+](=O)[O-])cc1Sc1ccsc1` reads -2.87% (inactive); that for `Cc1cccc(NC(=O)/C(=C\c2ccco2)NC(=O)c2ccccc2)c1`, 79.4% (active); that for `COc1ccc(S(=O)(=O)N2C[C@H]3CON(C)[C@H]3C[C@H]2c2cccc(Br)c2)cc1`, -1.19% (inactive).
The result for `O=[N+]([O-])c1cccc(C=NN=Cc2ccccc2O)c1` reads 6.22% (inactive); that for `CCOc1ccc(N/C(N)=N/c2nc(C)c(C)c(=O)[nH]2)cc1`, 42% (active); that for `CN(C)S(=O)(=O)c1cccc(NC(=S)NCc2ccc3c(c2)OCO3)c1`, -4.92% (inactive).
Take `Cc1[nH]n(-c2ccccc2)c(=O)c1N=Nc1ccccc1C(=O)N1CCCCC1`: the inhibition was -3.5% (inactive).
The result for `S=C(c1ccccc1)N1CCCC1` reads -2.69% (inactive); that for `COc1cc(/C=C/C(=O)OCC(=O)c2ccccc2)cc(OC)c1OC`, -8.15% (inactive).
With `CCCCC(=O)NC(c1ccc(OC)c(OC)c1)c1ccc2cccnc2c1O` (centres undefined), the inhibition is -1.93% (inactive).
For `O=C(CSc1cccc[n+]1[O-])c1ccc(Cl)cc1`, the inhibition was 51.8% (active).
The result for `CCOC(=O)c1c(-c2ccccc2)csc1NC(=S)NC(=O)c1ccccc1` reads -5.36% (inactive); that for `O=C(CSc1cccc[n+]1[O-])c1ccc(-c2ccccc2)cc1`, 0.814% (inactive); that for `Cc1cccc(C)c1NC(=O)CNC(=O)C1CCCC1`, -2.92% (inactive).
On to `CC1(C)C(=O)CCC2(C)C1=CCC1C2C(=O)CC2(C)C1CCC2(O)C(=O)CO` (centres undefined), for which the inhibition is -4.84% (inactive).
Consider `O=C(CNC(=O)c1ccccc1F)OCC(=O)c1c[nH]c2ccccc12`, for which the inhibition was 53.7% (active).
As for `C=CC[C@@H](CC(=O)N[C@H](CO)Cc1ccccc1)C(=O)N[C@H](C)COC(=O)[C@@H](CC=C)Cc1ccc(F)cc1`, the inhibition was 4.91% (inactive).
On to `COc1ccc(NC(=O)C(C)N2c3cccc4cccc(c34)S2(=O)=O)c(OC)c1` (centres undefined), for which the inhibition was 62.5% (active).
For the compound `CC(C(=O)N1CCOCC1)N1c2cccc3cccc(c23)S1(=O)=O` (centres undefined), the inhibition is 0.599% (inactive).
Regarding `O=C(C1CCN(Cc2ccc(Cl)cc2)CC1)N1CCN(Cc2ccc3c(c2)OCO3)CC1`, the inhibition is 2.38% (inactive).
